Test [1] is described as follows: reducers of endogenous Her2 protein level, primary screen, SKBR3 breast tumor cells, AlphaScreen, ATP viability (AID 461;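 active = Her2 level under about 52% in both replicate screens, with viability over 70% of control, limit read from the data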;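 for Her2 level: lower value means less Her2 protein in the cells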;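 for viability: percent of carrier control wells set as 100% viability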). Conditions: 18-24 h, measured here: SKBR3 viability, ATP luminescence, at 10 µM. In general terms: Bead proximity is the source of the signal in Alpha formats.
Test [2] deals with Receptor tyrosine-protein kinase erbB-2 (Homo sapiens) (UniProt P04626). Described as above. The settings on record: 18-24 h, at 10 µM, stronger effect = lower value.
Test [3] is described as follows: SK-BR-3 cell growth inhibitors, pilot screen, 24 h, human (AID 572;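 active = viability at or below 10% of carrier control in both of two separate runs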;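 note: compound exposure lasted between 18 and 24 h rather than exactly 24 h; 100% = carrier-treated control wells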). The settings on record: SK-BR-3 viability, CellTiter-Glo luminescence, at 10 µM, stronger effect = lower value. For orientation: ATP-based viability assays read luminescence as a measure of living cells.
A short description of test [4]: HUVEC growth inhibition – cell-based, human, primary screen (AID 575;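 active = viability at or below 30% in both replicate assays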;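 note: 100% = median of untreated cell wells with 0.1% DMSO on each plate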). The settings on record: HUVEC proliferation, CellTiter-Glo luminescence, 72 h; at 10 µM; stronger effect = lower value.
A short description of test [5]: growth inhibitors of H69AR lung tumor, primary screen, human, duplicate replicates (AID 580;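 active = viability at or under a set limit in both replicates, limit being median viability minus 3 SD, cut at about 48% in these data, passing the limit was not always enough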;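 note: 100% = mean luminescence of untreated wells and 0% = no signal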). Conditions: H69AR lung tumor cells viability, ATP luminescence, 72 h; at 10 µM; stronger effect = lower value.
A short description of test [6]: reversal of MRP1-mediated doxorubicin resistance, pilot screen, H69AR cells, doxorubicin co-treatment (AID 601). Conditions: CellTiter-Glo, 72 h, at 10 µM; for differential viability (reversal): stronger effect = higher value.
A short description of test [7]: 384-well plate pilot, post-Golgi transport modulator project, inhibition of yeast transport mutant growth (AID 636; in the data active = inhibition above about 31%). The settings on record: absorbance 615 nm, about 18 h, stronger effect = higher value.
Test [8] can be described thus: growth suppression of yeast trafficking mutant, preliminary HTS, modulators of trafficking downstream of Golgi apparatus project, 1536-format plate, OD 615 nm (AID 637; in the data active = inhibition above about 30%). The settings on record: yeast transport mutant growth, absorbance 615 nm, 18 h; stronger effect = higher value.
Test [9] in a line: OD615 S. cerevisiae growth inhibition, permissive medium, pilot counter-assay, permissive growth control for S. cerevisiae lifespan shortening project (AID 705;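 active = growth inhibition above 25% in both replicates, a cutoff set 3 SD above the mean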). Conditions: OD615, 24 h, at 10 µM, stronger effect = higher value.
The nature of test [10]: Restrictive medium S. cerevisiae growth inhibition, OD615, pilot screen of yeast lifespan reduction project, restrictive growth control (AID 706;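 active = growth inhibition above a set limit, 3 SD over mean compound inhibition, in both replicates, cut at about 43% in these data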;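 note: modified DeaD lifespan yeast strain shifted to restrictive glucose medium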). Conditions: OD615, 48 h, at 10 µM, stronger effect = higher value.
Test [11] in a line: viability gain of MRP-1-high H69AR cells under doxorubicin, pilot screen, MRP-1 activator project, CellTiter-Glo, duplicate (AID 807;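 active = viability increase at or above a cutoff of the median across tested compounds plus 3 SD, cut at about 8.5% in these data, passing the limit was not always enough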;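 note: compound pretreatment 18-22 h then 72 h combined with doxorubicin; 0% = doxorubicin alone and 100% = vehicle without doxorubicin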). Conditions: H69AR viability with doxorubicin, CellTiter-Glo luminescence; at 10 µM; stronger effect = higher value.
Test [12] in a line: growth suppression of PTEN-deleted HCT116, pilot screen, cell-based, HCT116 clonal line, CellTiter-Glo (AID 824;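 active = viability at or below 27.92% in each of two runs, the all-compound median minus 4 SD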;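 note: 0% = 20 µM Hyamine control and 100% = vehicle cell control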). The settings on record: 60 h, at 10 µM, stronger effect = lower value.
Test [13] can be described thus: inhibitors of the yeast RAM network, pilot screen, dse1pr::URA3 reporter, 5-FOA selection (AID 869;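 active = inhibition over a set limit, the all-compound mean plus 3 SD, in both replicate runs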;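 note: 0% = DMSO wells with no growth and 100% = 10 µM 1-NA-PP1 with full growth; RAM network block rescues cells from 5-FOA so hits raise OD615 growth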). Conditions: S. cerevisiae dse1pr::URA3 5-FOA growth, OD615, 2 d; at 10 µM; stronger effect = higher value; strain carries analog-sensitive mutant Cbk1 kinase.
The nature of test [14]: RAM signaling pathway blockade in yeast – S. cerevisiae, Pdr1DBD-CYC8 efflux-inhibited sensitized strain, primary screen (AID 1298;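 active = RAM network inhibition above 8.4% in each of two replicates, 3 SD over the compound average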;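 note: 0% = DMSO untreated cells without growth and 100% = 10 µM 1-NA-PP1 full growth; higher means more yeast growth rescued from 5-FOA killing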). The settings on record: S. cerevisiae cbk1-as DSE1-URA3 strain, 5-FOA growth OD615, 2 d; at 50 µM; stronger effect = higher value.
Test [15] in a line: growth suppression of beta-catenin knockout HCT116, pilot screen, human colon tumor cells (AID 823;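 active = cell viability at or below a set limit in both duplicate runs, the limit being the all-compound median minus 4 SD, cut at about 23% in these data, passing the limit was not always enough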;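 note: 0% = wells killed by 20 µM Hyamine and 100% = untreated DMSO cell wells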). Conditions: CellTiter-Glo, 60 h, at 10 µM, stronger effect = lower value.
[16] abbreviates: H69AR cells + 2 uM doxorubicin, measured here: viability with 2 uM doxorubicin, stronger effect = lower value.
[17] abbreviates: H69AR cells, compound alone cytotoxicity.

Inconclusive results are not listed. Calls of active or inactive are those of the source.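 Rule for the calls, unless noted: active = viability loss from added drug above about 55%, and viability with drug at most 40%, in both replicates (limit read from the data, passing the limit was not always enough); inconclusive = both conditions met in only one replicate; inactive = neither replicate meets both conditions.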

The term viability denotes a read-out of living cells in per cent, often relative to untreated cells. One may read the inhibition as the relative decrease from the control value, in per cent.

Receptor tyrosine-protein kinase erbB-2 (Homo sapiens), sequence (P04626 whole entry, looked up): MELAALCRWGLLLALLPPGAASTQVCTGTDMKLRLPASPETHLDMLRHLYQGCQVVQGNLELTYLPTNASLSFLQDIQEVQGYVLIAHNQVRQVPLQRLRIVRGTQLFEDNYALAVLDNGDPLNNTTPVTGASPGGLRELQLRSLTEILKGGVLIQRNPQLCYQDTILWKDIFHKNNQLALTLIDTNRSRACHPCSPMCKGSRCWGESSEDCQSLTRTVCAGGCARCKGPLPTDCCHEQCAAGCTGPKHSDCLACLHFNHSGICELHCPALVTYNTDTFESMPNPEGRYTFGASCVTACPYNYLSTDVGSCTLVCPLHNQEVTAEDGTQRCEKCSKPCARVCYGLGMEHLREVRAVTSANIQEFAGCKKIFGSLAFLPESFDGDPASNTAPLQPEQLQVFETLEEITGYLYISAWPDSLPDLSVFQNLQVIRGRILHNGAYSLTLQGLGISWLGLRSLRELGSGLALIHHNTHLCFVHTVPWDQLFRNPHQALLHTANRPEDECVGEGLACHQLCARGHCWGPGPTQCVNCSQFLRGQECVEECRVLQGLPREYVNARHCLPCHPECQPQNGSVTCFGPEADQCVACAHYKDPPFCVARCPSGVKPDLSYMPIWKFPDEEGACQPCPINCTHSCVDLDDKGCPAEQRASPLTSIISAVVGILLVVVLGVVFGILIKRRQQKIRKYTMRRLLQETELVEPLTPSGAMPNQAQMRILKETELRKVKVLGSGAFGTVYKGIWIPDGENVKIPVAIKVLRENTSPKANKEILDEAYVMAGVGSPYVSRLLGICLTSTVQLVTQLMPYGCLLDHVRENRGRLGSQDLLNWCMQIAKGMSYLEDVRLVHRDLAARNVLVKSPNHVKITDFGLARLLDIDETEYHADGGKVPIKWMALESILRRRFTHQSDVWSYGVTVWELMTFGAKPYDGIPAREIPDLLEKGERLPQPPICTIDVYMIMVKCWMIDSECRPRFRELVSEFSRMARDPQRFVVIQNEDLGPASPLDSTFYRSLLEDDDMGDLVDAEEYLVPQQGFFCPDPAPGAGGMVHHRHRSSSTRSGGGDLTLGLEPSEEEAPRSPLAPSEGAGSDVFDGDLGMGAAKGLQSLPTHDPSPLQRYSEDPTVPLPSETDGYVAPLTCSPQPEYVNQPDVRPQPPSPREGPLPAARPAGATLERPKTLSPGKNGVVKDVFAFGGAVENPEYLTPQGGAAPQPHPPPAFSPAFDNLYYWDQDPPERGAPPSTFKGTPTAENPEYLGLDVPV

As to `CC(C)c1ccc(NC(=O)CCNS(=O)(=O)c2cccc3nonc23)cc1`, the viability in test [1] is 98.5%; in test [3], 98.5% (inactive); in test [4] it was 84.6% (inactive); in test [5] it was 95.3% (inactive); in test [6] (setting [16]), 93.9%; in [6] (setting [17]), 95.3%. In addition, the viability in test [12] is 86.3% (inactive). For the same compound, the Her2 level in [2] was 89% (inactive). Moreover, in test [6] (H69AR cells + 2 uM doxorubicin), the differential viability (reversal) was 1.35% (inactive). For the same compound, the inhibition in test [7] is -8.9% (inactive); in test [8], -3.17% (inactive); in [13], 0.265% (inactive). For the same compound, the growth inhibition is -7.97% (inactive) in [9] and -5.83% (inactive) in test [10]. For the same compound, the viability increase in [11] is -1.42% (inactive). Moreover, in test [14], the RAM network inhibition was 1.64% (inactive).
`CC(=O)NCC(=O)N(Cc1ccco1)C1(C(=O)NC2CCCCC2)CCCCC1`: the viability in test [1] is 140%; in test [3], 140% (inactive); in test [4] it was 103% (inactive); in [5], 90.9% (inactive); in test [6] (setting [16]) it was 88.3%; in [6] (setting [17]) it was 90.9%. In test [12], the viability was 90% (inactive). Besides, the Her2 level in test [2] was 93% (inactive). Moreover, in [6] (H69AR cells + 2 uM doxorubicin), the differential viability (reversal) is 2.67% (inactive). The inhibition in test [7] is -9.59% (inactive); in test [8], 2.7% (inactive); in [13], 2.22% (inactive). Besides, the results for the growth inhibition in test [9] and in [10] were -7.64% (inactive) and 2.32% (inactive), respectively. Moreover, the viability increase in test [11] was -5.15% (inactive). Moreover, the RAM network inhibition in [14] is -0.72% (inactive).
Regarding `COCc1nnc(NC(=O)c2ccc(S(=O)(=O)N(C)c3ccccc3)cc2)o1`, the viability in test [1] was 85%; in [3], 85% (inactive); in test [4], 66.6% (inactive); in test [5] it was 43.7% (active); in [6] (setting [16]), 62.2%; in [6] (setting [17]) it was 43.7%. The viability in test [15] was 29.7% (inactive). Further, the Her2 level in test [2] was 107% (inactive). Further, the differential viability (reversal) in [6] (H69AR cells + 2 uM doxorubicin) is -18.5% (inactive). In addition, the inhibition in test [7] is -3.87% (inactive); in [8], -2.17% (inactive); in test [13], 0.19% (inactive). The growth inhibition in test [9] is 3.04% (inactive); in test [10], 9.5% (inactive). The viability increase in [11] was -5.06% (inactive). The RAM network inhibition in [14] is 4.65% (inactive).
As to `CCC(C)(NC(=O)CNC(C)=O)C(=O)NC1CCCCC1` (stereo not given), the viability is 130% in [1]; 130% (inactive) in [3]; 105% (inactive) in [4]; 94% (inactive) in test [5]; 97.1% in test [6] (setting [16]); 94% in test [6] (setting [17]). Further, the viability in [12] was 97.7% (inactive). Further, in test [2], the Her2 level is 108% (inactive). Moreover, the differential viability (reversal) in test [6] (H69AR cells + 2 uM doxorubicin) was -3.05% (inactive). In addition, the inhibition in test [7] was -5.48% (inactive); in [8], -9.52% (inactive); in test [13], 2.88% (inactive). The growth inhibition in [9] is -15.5% (inactive); in test [10], -3.8% (inactive). In [11], the viability increase was -1.92% (inactive). In test [14], the RAM network inhibition is -0.83% (inactive).
`O=C(CCNS(=O)(=O)c1cccc2nsnc12)Nc1ccc2c(c1)OCCO2`: the viability in test [1] is 90.5%; in [3] it was 90.5% (inactive); in [4] it was 88.7% (inactive); in test [5] it was 101% (inactive); in [6] (setting [16]) it was 88.5%; in [6] (setting [17]), 101%. In addition, the viability in [12] was 98.9% (inactive). Besides, the Her2 level in test [2] is 96% (inactive). The differential viability (reversal) in [6] (H69AR cells + 2 uM doxorubicin) was 12.9% (inactive). For the same compound, the inhibition was -7.95% (inactive) in test [7], -1.11% (inactive) in test [8] and 2.37% (inactive) in test [13]. In addition, the growth inhibition was -7.75% (inactive) in [9] and -0.065% (inactive) in test [10]. For the same compound, in [11], the viability increase was -3.8% (inactive). The RAM network inhibition in [14] was 4.76% (inactive).

The values are drawn from PubChem BioAssay.
